From PubChem BioAssay (Tox21)
Inconclusive results are not listed. The source made the active and inactive calls. Unless noted, calls follow the shape of the full dose curve.

Key:
[1] = target: Acetylcholinesterase (Homo sapiens) (UniProt P22303); assay: Acetylcholinesterase (AChE) small molecule antagonists: colormetric cell-based qHTS assay (AID 1347395); also: nearly all actives have a fitted effect of over 30% in size
Outline: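 Endogenous AChE of human neuroblastoma SH-SY5Y cells was measured with an Ellman-type DTNB/acetylthiocholine mix. Compound pretreatment lasted 30 min at 37 C; substrate reaction ran 90 min at 37 C.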

[2] = target: Acetylcholinesterase (Homo sapiens) (UniProt P22303); assay: Acetylcholinesterase (AChE) small molecule antagonists: enzyme-based qHTS assay (AID 1347397); conditions: Potency: AChE enzyme activity inhibition; also: nearly all actives have a fitted effect of over 55% in size
Outline: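 Human recombinant acetylcholinesterase; substrate acetylthiocholine; thiocholine quantified with DTNB (colorimetric). Compound preincubation 30 min RT; reaction 10 min RT.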

[3] = target: Acetylcholinesterase (Homo sapiens) (UniProt P22303); assay: Acetylcholinesterase (AChE) small molecule antagonists: fluorescence cell-based qHTS assay (AID 1347398); conditions: Potency: AChE activity; also: nearly all actives have a fitted effect of over 50% in size
Outline: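 Thiocholine generated from acetylthiocholine by SH-SY5Y cell AChE is detected with Thiolite Green (Ex/Em 490/520 nm) after 40 min at room temperature, following 30 min compound pretreatment at 37 C.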

[4] = target: Acetylcholinesterase (Homo sapiens) (UniProt P22303); assay: Acetylcholinesterase (AChE) small molecule antagonists: enzyme-based qHTS assay with human liver microsomes (AID 1347399); conditions: Potency: qHTS inhibition; also: nearly all actives have a fitted effect of over 60% in size
Outline: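 Recombinant human AChE (50 mU/mL in the enzyme mix) and human liver microsomes (0.25 mg/mL final) were preincubated with compound and NADPH (0.25 mg/mL final) for 30 min at 37 C. Acetylthiocholine/DTNB was then added; thiocholine was read colorimetrically after 10 min at room temperature.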

[5] = target: Cytochrome P450 2D6 (Homo sapiens) (UniProt P10635); assay: Cytochrome P450 Family 2 Subfamily D Member 6 (CYP2D6) small molecule antagonists: luciferase reporter qHTS assay (AID 1671196; active = well fitted curve in the direction sought with a large enough effect in the repeat runs; an effect the other way counts as inactive or inconclusive; also: nearly all actives have a fitted effect of over 50% in size; also: potency is read from the fitted curve at half-maximal effect)
Outline: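 Inhibition of CYP2D6 was gauged by loss of luminescence, since light produced tracks the luciferin generated from a proluciferin substrate. A 10 min room-temperature preincubation preceded 1 h NADPH-supported turnover.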

[6] = target: Cytochrome P450 2C19 (Homo sapiens) (UniProt P33261); assay: Cytochrome P450 Family 2 Subfamily C Member 19 (CYP2C19) small molecule antagonists: luciferase reporter qHTS assay (AID 1671197; active = well fitted curve in the direction sought with a large enough effect in the repeat runs; an effect the other way counts as inactive or inconclusive; also: nearly all actives have a fitted effect of over 65% in size; also: potency is read from the fitted curve at half-maximal effect)
Outline: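 Enzyme-substrate mix with proluciferin substrate (P450-Glo CYP2C19 system) preincubated with compounds 10 min at room temperature; NADPH regeneration solution added, 37C for 1 h; detection reagent stops reaction, luminescence read after 20 min. Ketoconazole positive control.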

[7] = target: Voltage-gated inwardly rectifying potassium channel KCNH2 (Homo sapiens) (UniProt Q12809); assay: Human Ether-a-go-go-Related Gene (hERG) channel small molecule antagonists: fluorescence cell-based qHTS assay (AID 1671200; active = well fitted curve in the direction sought with a large enough effect in the repeat runs; an effect the other way counts as inactive or inconclusive;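 also: hERG-expressing U2OS cells given a thallium stimulus after FluxOR II dye loading; series mostly up to about 77 µM; nearly all actives have a fitted effect of over 50% in size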)
Outline: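 Quantitative HTS in hERG-U2OS cells: thallium entry through the channel reports activity, read as continuous 480/540 nm fluorescence over 2 min after stimulus addition.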

[8] = target: Cytochrome P450 2C9 (Homo sapiens) (UniProt P11712); assay: Cytochrome P450 Family 2 Subfamily C Member 9 (CYP2C9) small molecule antagonists: luciferase reporter qHTS assay (AID 1671198; active = well fitted curve in the direction sought with a large enough effect in the repeat runs; an effect the other way counts as inactive or inconclusive; also: series mostly up to about 120 µM; nearly all actives have a fitted effect of over 50% in size)
Outline: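 CYP2C9 activity was measured with a P450-Glo proluciferin substrate. Enzyme–substrate mix was held with compound for 10 min at room temperature, then NADPH regeneration solution was added for 1 h at 37C. Luciferin product was read as luminescence.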

[9] = target: Cytochrome P450 3A4 (Homo sapiens) (UniProt P08684); assay: Cytochrome P450 Family 3 Subfamily A Member 4 (CYP3A4) small molecule antagonists: luciferase reporter qHTS assay (AID 1671201; active = well fitted curve in the direction sought with a large enough effect in the repeat runs; an effect the other way counts as inactive or inconclusive)
Outline: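 Inhibition of CYP3A4 is measured as loss of light: the enzyme converts a proluciferin substrate to luciferin, detected luminescently. Reaction ran 1 h at room temperature with NADPH regeneration after a 10 min compound preincubation.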

[10] = target: Cytochrome P450 1A2 (Homo sapiens) (UniProt P05177); assay: Cytochrome P450 Family 1 Subfamily A Member 2 (CYP1A2) small molecule antagonists: luciferase reporter qHTS assay (AID 1671199; active = well fitted curve in the direction sought with a large enough effect in the repeat runs; an effect the other way counts as inactive or inconclusive)
Outline: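 Signal from luciferin formed by CYP1A2 from a proluciferin substrate is read as luminescence, expressed in relative luminescence units. Compounds sit with enzyme 10 min, NADPH-driven reaction runs 1 h, all at room temperature.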

Measured: Potency

Sequence of Acetylcholinesterase (Homo sapiens) (P22303 whole entry, looked up): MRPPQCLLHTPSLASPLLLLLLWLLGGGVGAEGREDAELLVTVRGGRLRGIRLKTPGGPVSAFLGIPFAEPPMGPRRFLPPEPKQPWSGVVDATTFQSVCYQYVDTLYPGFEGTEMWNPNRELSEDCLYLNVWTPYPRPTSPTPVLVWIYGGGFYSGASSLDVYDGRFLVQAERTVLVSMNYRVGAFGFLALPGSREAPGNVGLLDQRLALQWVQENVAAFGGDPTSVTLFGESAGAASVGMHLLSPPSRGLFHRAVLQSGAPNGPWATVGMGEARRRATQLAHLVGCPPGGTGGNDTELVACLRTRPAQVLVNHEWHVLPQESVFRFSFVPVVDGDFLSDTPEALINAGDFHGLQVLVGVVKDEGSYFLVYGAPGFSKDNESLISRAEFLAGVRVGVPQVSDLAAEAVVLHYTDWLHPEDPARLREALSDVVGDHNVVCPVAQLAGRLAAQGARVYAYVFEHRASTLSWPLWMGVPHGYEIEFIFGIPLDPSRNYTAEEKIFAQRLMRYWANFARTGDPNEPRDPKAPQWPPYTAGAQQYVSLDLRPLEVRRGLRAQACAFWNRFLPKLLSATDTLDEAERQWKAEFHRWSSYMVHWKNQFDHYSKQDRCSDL
Sequence of Cytochrome P450 3A4 (Homo sapiens) (P08684 whole entry, looked up): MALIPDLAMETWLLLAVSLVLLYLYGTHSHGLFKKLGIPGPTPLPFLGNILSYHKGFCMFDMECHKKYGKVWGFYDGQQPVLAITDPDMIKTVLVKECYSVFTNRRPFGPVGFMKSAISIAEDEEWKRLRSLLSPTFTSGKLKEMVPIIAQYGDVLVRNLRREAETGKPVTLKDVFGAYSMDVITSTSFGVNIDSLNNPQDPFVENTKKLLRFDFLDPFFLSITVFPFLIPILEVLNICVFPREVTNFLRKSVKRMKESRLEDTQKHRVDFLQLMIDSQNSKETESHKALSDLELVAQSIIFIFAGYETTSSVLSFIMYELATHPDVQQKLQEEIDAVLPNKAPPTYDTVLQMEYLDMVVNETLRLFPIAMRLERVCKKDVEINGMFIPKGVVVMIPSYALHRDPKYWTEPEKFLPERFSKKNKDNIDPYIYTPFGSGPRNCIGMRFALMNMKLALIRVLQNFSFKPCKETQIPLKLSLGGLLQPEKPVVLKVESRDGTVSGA
Sequence of Cytochrome P450 2D6 (Homo sapiens) (P10635 whole entry, looked up): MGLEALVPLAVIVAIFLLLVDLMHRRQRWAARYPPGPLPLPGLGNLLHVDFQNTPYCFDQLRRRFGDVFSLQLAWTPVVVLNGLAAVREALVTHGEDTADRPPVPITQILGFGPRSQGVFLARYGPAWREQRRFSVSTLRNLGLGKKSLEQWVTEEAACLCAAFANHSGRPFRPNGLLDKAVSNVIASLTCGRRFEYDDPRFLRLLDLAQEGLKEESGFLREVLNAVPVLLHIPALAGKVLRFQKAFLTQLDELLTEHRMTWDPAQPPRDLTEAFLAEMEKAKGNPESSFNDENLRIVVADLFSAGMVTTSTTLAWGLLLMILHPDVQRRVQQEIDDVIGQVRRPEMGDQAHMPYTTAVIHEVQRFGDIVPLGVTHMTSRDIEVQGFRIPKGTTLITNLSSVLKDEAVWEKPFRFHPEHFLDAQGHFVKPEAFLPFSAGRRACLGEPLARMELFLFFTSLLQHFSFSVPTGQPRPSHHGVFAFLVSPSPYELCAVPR
Sequence of Voltage-gated inwardly rectifying potassium channel KCNH2 (Homo sapiens) (Q12809 whole entry, looked up): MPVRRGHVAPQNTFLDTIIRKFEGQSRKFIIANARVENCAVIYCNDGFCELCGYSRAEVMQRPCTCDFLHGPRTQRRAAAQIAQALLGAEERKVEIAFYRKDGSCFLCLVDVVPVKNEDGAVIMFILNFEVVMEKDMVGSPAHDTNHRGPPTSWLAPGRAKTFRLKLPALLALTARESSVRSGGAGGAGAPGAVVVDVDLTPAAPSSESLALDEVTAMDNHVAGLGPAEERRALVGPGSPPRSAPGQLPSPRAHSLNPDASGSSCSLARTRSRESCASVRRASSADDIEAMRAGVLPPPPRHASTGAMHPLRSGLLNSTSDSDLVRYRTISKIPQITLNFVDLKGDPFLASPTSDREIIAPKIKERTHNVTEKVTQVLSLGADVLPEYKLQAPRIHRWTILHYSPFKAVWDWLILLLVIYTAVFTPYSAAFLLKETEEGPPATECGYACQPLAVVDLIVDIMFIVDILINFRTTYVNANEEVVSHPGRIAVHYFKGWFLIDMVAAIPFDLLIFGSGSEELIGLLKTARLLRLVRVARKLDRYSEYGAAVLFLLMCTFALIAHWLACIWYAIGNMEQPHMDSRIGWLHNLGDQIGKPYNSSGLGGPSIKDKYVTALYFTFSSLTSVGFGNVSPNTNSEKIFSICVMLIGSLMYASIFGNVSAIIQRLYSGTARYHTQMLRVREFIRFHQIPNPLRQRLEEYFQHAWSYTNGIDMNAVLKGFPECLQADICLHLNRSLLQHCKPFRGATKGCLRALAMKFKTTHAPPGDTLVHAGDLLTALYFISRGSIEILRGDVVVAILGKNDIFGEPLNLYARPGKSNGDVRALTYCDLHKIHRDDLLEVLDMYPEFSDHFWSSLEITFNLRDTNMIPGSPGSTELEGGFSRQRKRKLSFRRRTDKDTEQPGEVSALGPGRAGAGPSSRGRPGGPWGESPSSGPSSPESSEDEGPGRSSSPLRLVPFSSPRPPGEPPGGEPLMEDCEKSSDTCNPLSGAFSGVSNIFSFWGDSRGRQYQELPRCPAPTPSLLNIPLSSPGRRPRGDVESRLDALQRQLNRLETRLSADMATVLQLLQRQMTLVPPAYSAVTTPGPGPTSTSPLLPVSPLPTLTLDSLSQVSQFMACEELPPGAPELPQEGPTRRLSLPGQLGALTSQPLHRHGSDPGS
Sequence of Cytochrome P450 2C9 (Homo sapiens) (P11712 whole entry, looked up): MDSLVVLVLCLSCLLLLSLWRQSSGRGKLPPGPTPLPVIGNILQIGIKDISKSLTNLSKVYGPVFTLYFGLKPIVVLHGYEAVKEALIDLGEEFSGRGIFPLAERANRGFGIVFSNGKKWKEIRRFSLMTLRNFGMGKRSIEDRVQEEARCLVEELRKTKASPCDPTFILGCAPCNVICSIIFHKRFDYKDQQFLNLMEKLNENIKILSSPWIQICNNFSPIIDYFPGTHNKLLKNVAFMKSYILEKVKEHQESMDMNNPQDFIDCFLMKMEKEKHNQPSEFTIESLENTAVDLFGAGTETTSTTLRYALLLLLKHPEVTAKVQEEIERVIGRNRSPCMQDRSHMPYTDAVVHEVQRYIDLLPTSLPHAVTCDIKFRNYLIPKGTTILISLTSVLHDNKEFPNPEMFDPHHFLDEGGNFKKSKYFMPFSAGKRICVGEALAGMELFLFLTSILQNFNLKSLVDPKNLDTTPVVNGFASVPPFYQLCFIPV
Sequence of Cytochrome P450 2C19 (Homo sapiens) (P33261 whole entry, looked up): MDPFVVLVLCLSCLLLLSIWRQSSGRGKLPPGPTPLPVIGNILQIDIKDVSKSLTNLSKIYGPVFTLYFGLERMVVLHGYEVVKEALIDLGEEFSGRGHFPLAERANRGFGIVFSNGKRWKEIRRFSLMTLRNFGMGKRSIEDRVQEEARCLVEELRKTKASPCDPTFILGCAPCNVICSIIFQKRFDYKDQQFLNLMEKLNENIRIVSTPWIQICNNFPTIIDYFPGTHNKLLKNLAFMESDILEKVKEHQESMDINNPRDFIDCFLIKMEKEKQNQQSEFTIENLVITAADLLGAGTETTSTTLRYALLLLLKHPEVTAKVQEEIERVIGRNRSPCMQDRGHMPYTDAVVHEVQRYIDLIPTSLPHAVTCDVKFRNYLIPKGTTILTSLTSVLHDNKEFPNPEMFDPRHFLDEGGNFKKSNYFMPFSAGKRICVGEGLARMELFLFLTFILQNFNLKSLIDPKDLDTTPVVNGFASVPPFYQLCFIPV
Sequence of Cytochrome P450 1A2 (Homo sapiens) (P05177 whole entry, looked up): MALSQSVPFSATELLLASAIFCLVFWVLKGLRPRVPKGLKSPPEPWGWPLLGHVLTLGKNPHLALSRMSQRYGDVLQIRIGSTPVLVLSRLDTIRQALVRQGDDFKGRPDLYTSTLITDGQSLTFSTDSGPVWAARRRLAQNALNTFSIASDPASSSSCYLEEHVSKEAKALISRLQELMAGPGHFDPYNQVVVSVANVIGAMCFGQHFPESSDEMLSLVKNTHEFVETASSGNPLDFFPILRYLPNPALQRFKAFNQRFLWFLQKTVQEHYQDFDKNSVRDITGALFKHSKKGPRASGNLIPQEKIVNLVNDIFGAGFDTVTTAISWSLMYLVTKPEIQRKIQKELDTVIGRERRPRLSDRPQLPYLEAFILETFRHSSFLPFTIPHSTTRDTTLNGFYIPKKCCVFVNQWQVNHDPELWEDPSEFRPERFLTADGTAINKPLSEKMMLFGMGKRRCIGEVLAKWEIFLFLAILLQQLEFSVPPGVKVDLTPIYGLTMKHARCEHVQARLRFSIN

CCCC(=O)Cl
not listed: [8] | [9] | [10]
inactive: all other assays above

C=CC(C)=O
not listed: [6] | [10]
inactive: all other assays above

COC(=O)C(Cl)C(=O)OC
not listed: [6] | [8]
inactive: all other assays above

CCO[C@H]1O[C@@H]2OC3(C)CC[C@H]4[C@H](C)CC[C@@H]([C@H]1C)[C@@]24OO3
active: [6] 21.9 µM
not listed: [8] | [9] | [10]
inactive: all other assays above

C(=NC1CCCCC1)=NC1CCCCC1
active: [5] 63.3 µM
not listed: [6] | [7]
inactive: all other assays above

Cc1c(F)c(F)c(COC(=O)C2C(/C=C(\Cl)C(F)(F)F)C2(C)C)c(F)c1F (configuration not stated)
active: [6] 35.6 µM
not listed: [7] | [8] | [10]
inactive: all other assays above

Cn1cc[n+](C)c1 (tested in a mixture with another compound)
not listed: [6]
inactive: all other assays above

O=C(C(Cl)(Cl)Cl)C(Cl)(Cl)Cl
active: [5] 36.3 µM
not listed: [8] | [9] | [10]
inactive: all other assays above

CCN(C)N=O
not listed: [8] | [10]
inactive: all other assays above

C=CC(=O)OCC(C)C
not listed: [8] | [10]
inactive: all other assays above
